This passage reports outcome and AC50 results from PubChem BioAssay (EPA / NIEHS).

Read-out in experiment [1]: TIMP metallopeptidase inhibitor 1 (TIMP1), TIMP1 (gene 7076)
The experiment can be described thus: BSK_hDFCGF_TIMP1: BioMAP Diversity Plus: hDFCGF Assay for TIMP metallopeptidase inhibitor 1 (TIMP1) Biomarker Activity (AID 2283062). The following applies: primary human foreskin fibroblasts; actives raise or lower the signal. The method in brief: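 Human foreskin fibroblast primary cultures dosed for 24 h; secreted/surface TIMP-1 quantified by ELISA. Bidirectional curve fitting against DMSO baseline; cytotoxicity tracked in parallel cultures by SRB total-protein staining.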

Read-out in experiment [2]: Monokine induced gamma interferon (MIG), CXCL9 (gene 4283)
The experiment can be described thus: BSK_hDFCGF_MIG: BioMAP Diversity Plus: hDFCGF Assay for Monokine induced gamma interferon (MIG) Biomarker Activity (AID 2283063). The following applies: primary human foreskin fibroblasts; actives raise or lower the signal. Summed up: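 MIG/CXCL9 measured by ELISA 24 h after dosing primary human skin fibroblasts. Activity fitted in both directions against DMSO controls. Cytotoxicity was checked in parallel cultures by SRB staining read at 560 nm.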

Read-out in experiment [3]: Matrix Metallopeptidase 1 (MMP1), MMP1 (gene 4312)
The experiment can be described thus: BSK_hDFCGF_MMP1: BioMAP Diversity Plus: hDFCGF Assay for Matrix Metallopeptidase 1 (MMP1) Biomarker Activity (AID 2283064). The following applies: primary human foreskin fibroblasts; actives raise or lower the signal. Summed up: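 hDFCGF primary fibroblasts (human foreskin); chemical added; 24 h; MMP1 by ELISA; bidirectional fit vs DMSO.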

Read-out in experiment [4]: Vascular cell adhesion molecule 1 (VCAM1), VCAM1 (gene 7412)
The experiment can be described thus: BSK_hDFCGF_VCAM1: BioMAP Diversity Plus: hDFCGF Assay for Vascular cell adhesion molecule 1 (VCAM1) Biomarker Activity (AID 2283065).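 For AC50: VCAM-1 protein level quantified by ELISA after 24 h chemical exposure.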 The settings on record: primary human foreskin fibroblasts; actives raise or lower the signal. The method in brief: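 Human foreskin fibroblast primary cells dosed with chemical, VCAM-1 measured by ELISA at 24 h. Bidirectional curve fitting relative to DMSO as negative control/baseline.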

Read-out in experiment [5]: Intercellular Adhesion Molecule 1 (ICAM1), ICAM1 (gene 3383)
The experiment can be described thus: BSK_KF3CT_ICAM1: BioMAP Diversity Plus: KF3CT Assay for Intercellular Adhesion Molecule 1 (ICAM1) Biomarker Activity (AID 2283067). The following applies: primary human keratinocytes with fibroblasts; actives raise or lower the signal. The method in brief: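 Human keratinocyte–foreskin fibroblast co-culture was treated for 24 h. Cell-surface ICAM-1 was quantified by ELISA, fitted bidirectionally relative to DMSO. Cytotoxicity was checked in parallel cultures by SRB total-protein staining.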

Read-out in experiment [6]: Interferon-gamma inducible Protein 10 (IP10), CXCL10 (gene 3627)
The experiment in a line: BSK_KF3CT_IP10: BioMAP Diversity Plus: KF3CT Assay for Interferon-gamma inducible Protein 10 (IP10) Biomarker Activity (AID 2283068). The following applies: primary human keratinocytes with fibroblasts; actives raise or lower the signal. Summed up:
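Human keratinocyte plus foreskin fibroblast primary co-culture exposed to test chemical for 24 h; IP-10 measured by ELISA. Concentration-response fitted bidirectionally against DMSO control as baseline.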

Experiment [7] is described as follows: BSK_KF3CT_SRB: Viability Assessment in the BioMAP Diversity Plus: KF3CT Assay (AID 2283069).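 Note: total protein by sulforhodamine B staining as a cytotoxicity measure; fitted for both signal gain and loss against DMSO baseline.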 The settings on record: primary human keratinocytes with fibroblasts. Summed up: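 Keratinocytes co-cultured with foreskin fibroblasts (human primary); chemical added, 24 h; fix 10% TCA, stain 0.1% SRB, A560. Bidirectional fit vs DMSO.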
Read-out in experiment [8]: TIMP metallopeptidase inhibitor 2 (TIMP2), TIMP2 (gene 7077)
The experiment in a line: BSK_KF3CT_TIMP2: BioMAP Diversity Plus: KF3CT Assay for TIMP metallopeptidase inhibitor 2 (TIMP2) Biomarker Activity (AID 2283071). The settings on record: primary human keratinocytes with fibroblasts; actives raise or lower the signal. The method in brief:
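Co-culture of human primary keratinocytes and foreskin fibroblasts, measured 24 h after chemical dosing. TIMP-2 quantified by ELISA and fitted in both directions relative to DMSO. Cytotoxicity checked in parallel cultures by SRB total-protein staining.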

Read-out in experiment [9]: Transforming growth factor beta 1 (TGFb1), TGFB1 (gene 7040)
The experiment can be described thus: BSK_KF3CT_TGFb1: BioMAP Diversity Plus: KF3CT Assay for Transforming growth factor beta 1 (TGFb1) Biomarker Activity (AID 2283072). The settings on record: primary human keratinocytes with fibroblasts; actives raise or lower the signal. Summed up: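 Human keratinocyte/foreskin fibroblast co-culture; TGF-b1 measured by ELISA 24 h after dosing, fitted bidirectionally versus DMSO. Cytotoxicity checked in parallel cultures by total protein (SRB staining, 560 nm).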

Read-out in experiment [10]: C-C motif chemokine 2 (Homo sapiens) (UniProt P13500)
The experiment can be described thus: BSK_KF3CT_MCP1: BioMAP Diversity Plus: KF3CT Assay for Monocyte Chemoattractant Protein 1 (MCP1/CCL2) Biomarker Activity (AID 2283073). The following applies: primary human keratinocytes with fibroblasts; actives raise or lower the signal. Summed up: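 Human keratinocyte–foreskin fibroblast co-culture; MCP-1 measured by ELISA 24 h after dosing. Bidirectional fit vs DMSO; cytotoxicity tracked by SRB total protein in parallel cultures.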

Read-out in experiment [11]: Matrix Metallopeptidase 9 (MMP9), MMP9 (gene 4318)
The experiment can be described thus: BSK_KF3CT_MMP9: BioMAP Diversity Plus: KF3CT Assay for Matrix Metallopeptidase 9 (MMP9) Biomarker Activity (AID 2283074).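 For AC50: MMP9 protein level quantified by ELISA in the co-culture.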 The following applies: primary human keratinocytes with fibroblasts; actives raise or lower the signal. Summed up: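 Human keratinocyte/foreskin fibroblast co-culture; compound added; 24 h; MMP-9 by ELISA; bidirectional fit vs DMSO baseline.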

Read-out in experiment [12]: urokinase plasminogen activator (uPA), PLAU (gene 5328)
The experiment in a line: BSK_KF3CT_uPA: BioMAP Diversity Plus: KF3CT Assay for urokinase plasminogen activator (uPA) Biomarker Activity (AID 2283075). The following applies: primary human keratinocytes with fibroblasts; actives raise or lower the signal. The method in brief: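 ELISA readout of uPA, analyzed for signal gain or loss relative to DMSO, from a human primary keratinocyte–foreskin fibroblast co-culture measured 24 h after chemical treatment.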

Read-out in experiment [13]: CD40, CD40 (gene 958)
The experiment can be described thus: BSK_LPS_CD40: BioMAP Diversity Plus: LPS Assay for CD40 Biomarker Activity (AID 2283076). The settings on record: primary human HUVEC with PBMC; actives raise or lower the signal. Summed up: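 HUVEC plus PBMC co-culture stimulated with LPS; CD40 quantified by ELISA 24 h after compound dosing. Fitting was bidirectional relative to DMSO. SRB staining of parallel cultures flagged overt cytotoxicity.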

Read-out in experiment [14]: E-selectin (Homo sapiens) (UniProt P16581)
The experiment can be described thus: BSK_LPS_Eselectin: BioMAP Diversity Plus: LPS Assay for Eselectin Biomarker Activity (AID 2283077). The following applies: primary human HUVEC with PBMC; actives raise or lower the signal. Summed up:
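Human umbilical vein endothelial cells co-cultured with PBMC under LPS stimulation; cell-surface E-selectin measured by ELISA 24 h after dosing. Change in either direction versus DMSO, with SRB total-protein staining in parallel cultures for cytotoxicity.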

Read-out in experiment [15]: Interleukin-8 (IL8), CXCL8 (gene 3576)
The experiment in a line: BSK_LPS_IL8: BioMAP Diversity Plus: LPS Assay for Interleukin-8 (IL8) Biomarker Activity (AID 2283078). The following applies: primary human HUVEC with PBMC; actives raise or lower the signal. Summed up: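 Human umbilical vein endothelial cells co-cultured with PBMC, LPS-stimulated, exposed to compound for 24 h. IL-8 quantified by ELISA; fitted in both directions against DMSO, with SRB total-protein staining of parallel cultures for cytotoxicity.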

Experiment [16] can be described thus: BSK_LPS_SRB: Viability Assessment in the BioMAP Diversity Plus: LPS Assay (AID 2283079).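 Note: total protein by sulforhodamine B absorbance as a cytotoxicity measure; measured one day after compound addition; fitted in both directions against DMSO so loss or gain of signal counts.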 The settings on record: primary human HUVEC with PBMC. Summed up:
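Co-culture of human umbilical vein endothelial cells and PBMC, read 24 h after dosing. Total protein by 0.1% SRB staining after 10% TCA fixation, absorbance at 560 nm; bidirectional fit against DMSO.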

Read-out in experiment [17]: Interleukin-1 alpha (IL1a), IL1A (gene 3552)
The experiment can be described thus: BSK_LPS_IL1a: BioMAP Diversity Plus: LPS Assay for Interleukin-1 alpha (IL1a) Biomarker Activity (AID 2283080). The settings on record: primary human HUVEC with PBMC; actives raise or lower the signal. Summed up:
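Human umbilical vein endothelial cells co-cultured with PBMC and stimulated with LPS; IL-1a measured by ELISA 24 h after dosing. Bidirectional fitting against DMSO; cytotoxicity checked by SRB staining in parallel cultures.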

Read-out in experiment [18]: Monocyte Chemoattractant Protein-1 (MCP1), CCL2 (gene 6347)
The experiment can be described thus: BSK_LPS_MCP1: BioMAP Diversity Plus: LPS Assay for Monocyte Chemoattractant Protein-1 (MCP1) Biomarker Activity (AID 2283081).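 For AC50: secreted MCP-1 protein quantified by ELISA in culture supernatant.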 The following applies: primary human HUVEC with PBMC; actives raise or lower the signal. Summed up:
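Human umbilical vein endothelial cells co-cultured with PBMC, LPS-stimulated; secreted MCP-1 measured by ELISA 24 h after compound addition. Bidirectional curve fitting against DMSO baseline; SRB total-protein staining in parallel cultures for cytotoxicity.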

Read-out in experiment [19]: Interleukin-1 alpha (IL1a), IL1A (gene 3552)
The experiment can be described thus: BSK_KF3CT_IL1a: BioMAP Diversity Plus: KF3CT Assay for Interleukin-1 alpha (IL1a) Biomarker Activity (AID 2283070). The settings on record: primary human keratinocytes with fibroblasts; actives raise or lower the signal. The method in brief: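 Chemicals were dosed onto co-cultured human keratinocytes and foreskin fibroblasts, IL-1a was quantified by ELISA at 24 h, and activity was fitted in both directions relative to DMSO controls.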

Read-out in experiment [20]: Plasminogen activator inhibitor-1 (PAI1), SERPINE1 (gene 5054)
The experiment can be described thus: BSK_hDFCGF_PAI1: BioMAP Diversity Plus: hDFCGF Assay for Plasminogen activator inhibitor-1 (PAI1) Biomarker Activity (AID 2283066). The settings on record: primary human foreskin fibroblasts; actives raise or lower the signal. The method in brief: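 Human foreskin fibroblast primary cells, 24 h chemical exposure; PAI-1 measured by ELISA. Bidirectional fitting relative to DMSO; parallel cultures stained with SRB for total protein to flag overt cytotoxicity.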

Structures are written as SMILES. Activity calls are given as the source filed them. Rule for the calls: active = hit-call score of the fitted dose curve at least 0.9, where 1 is the maximum; inactive = score below 0.9.

Chain of E-selectin (Homo sapiens) (P16581 whole entry, looked up): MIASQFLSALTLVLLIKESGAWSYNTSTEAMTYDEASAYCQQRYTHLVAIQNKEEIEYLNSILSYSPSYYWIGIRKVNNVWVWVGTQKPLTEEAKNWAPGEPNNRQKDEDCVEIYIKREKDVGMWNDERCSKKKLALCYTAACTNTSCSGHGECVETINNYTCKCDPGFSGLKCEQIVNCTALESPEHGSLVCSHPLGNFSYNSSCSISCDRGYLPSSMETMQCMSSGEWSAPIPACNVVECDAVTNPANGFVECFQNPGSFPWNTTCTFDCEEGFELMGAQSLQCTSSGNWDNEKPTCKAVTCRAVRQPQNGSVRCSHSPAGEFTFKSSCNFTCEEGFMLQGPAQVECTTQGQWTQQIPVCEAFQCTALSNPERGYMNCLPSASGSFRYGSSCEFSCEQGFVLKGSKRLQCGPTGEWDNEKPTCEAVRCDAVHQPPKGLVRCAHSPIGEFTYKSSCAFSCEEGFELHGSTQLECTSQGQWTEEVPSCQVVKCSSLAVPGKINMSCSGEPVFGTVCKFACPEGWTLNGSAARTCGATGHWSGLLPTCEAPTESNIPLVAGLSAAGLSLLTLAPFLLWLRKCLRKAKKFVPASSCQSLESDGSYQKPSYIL

As to `Clc1ccccc1Cl`, the result in experiment [1], in [2], in [3], in [4], in experiment [5] and in experiment [6] was inactive. Besides, the result in experiment [7], in experiment [8], in experiment [9], in [10], in experiment [11] and in experiment [12] was inactive. The result in [13], in [14], in experiment [15], in experiment [16], in experiment [17] and in [18] was inactive.

Consider `Brc1ccc(Oc2ccccc2)cc1`, for which the result in experiment [1], in experiment [2], in experiment [3], in experiment [4], in [5] and in experiment [6] was inactive. Further, the outcome in [7], in experiment [19], in experiment [8], in [9], in experiment [10] and in experiment [11] was inactive. The outcome in [12], in experiment [13], in [14], in experiment [15], in experiment [16] and in experiment [17] was inactive. Besides, in experiment [18], the result was inactive.

Consider `O=[N+]([O-])c1ccc(Oc2ccc(Cl)cc2Cl)cc1`, for which the result in [1], in [2], in [20], in experiment [5], in experiment [6] and in [7] was inactive. Also, the result in [19], in [8], in experiment [9], in experiment [10], in experiment [12] and in [14] was inactive. In addition, the result in experiment [15] and in [16] was inactive. For the same compound, the AC50 in experiment [3] was 10.2 µM (active); in [4], 13.5 µM (active); in [11] it was 8.09 µM (active); in experiment [13], 20 µM (active); in experiment [17], 27.2 µM (active); in experiment [18] it was 25.7 µM (active).

Regarding `OCCCBr`, the result in [1], in experiment [2], in experiment [3], in experiment [20], in experiment [5] and in experiment [6] was inactive. Moreover, the outcome in experiment [7], in [19], in experiment [8], in experiment [9], in experiment [10] and in experiment [11] was inactive. The outcome in experiment [12], in experiment [13], in [14], in experiment [15], in [16] and in [17] was inactive. In addition, the result in experiment [18] was inactive.

What is called AC50 is the midpoint of the concentration-response curve, whichever way the signal moves.
